One test concerns the target ST8SIA1. Briefly: pooled miR-30 sensor sort-seq; sequence = guide strand. As to conditions: shRNA.
As for TTAGCTGTCACTAACTGACTTT, the sensor-assay potency score (higher = more potent) came to 0.0924. The same measure, in the same setting: the value for TAGCTGTCACTAACTGACTTTT was -1.28.

Regarding TAAGACGTTGTCATAGTAGTGG, the sensor-assay potency score (higher = more potent) stood at 0.604. Same read-out and setting: the result for TAAGTTGAATTGTCAATGGTGA reads -0.263; that for TTGTCCACAAATGTCTTTCTGG, -0.546; that for TTTGCTTCATCTATTTGACGGC, 0.566. Turning to TTTGATTGGCACCAACATCTGA, the sensor-assay potency score (higher = more potent) was -0.123. Same read-out and setting: the result for TTTGTTTCCTGAACGCTCTGGC reads 0.807; that for TTGACAATCAGCAACACTTTTA, -1.09; that for TTGATTGGCACCAACATCTGAC, -0.0698. The sequence TGACAGTGTATAATAAACCCTC gave a sensor-assay potency score (higher = more potent) of -0.586.

The target in the next test is ST8SIA4. Described as above. As to conditions: shRNA.
In the case of TTCTATTTGAATAACAAGGGGA, the sensor-assay potency score (higher = more potent) is -0.346.

Turning to TTTAACTACAGAAAATATCGGT, the sensor-assay potency score (higher = more potent) was 0.525. On the same count and under the same terms, the value for TTGACCACTGACACATCTCGTT was 0.237; that for TCTTTTGATAGGAACTTTGTTG was -0.556; that for TTAACTACAGAAAATATCGGTC was 0.169.

TTTCCAACCTTCTACATTGTGC showed a sensor-assay potency score (higher = more potent) of -0.709.

The sequence TACATGAGAAGACCTGTGCTGG registered a sensor-assay potency score (higher = more potent) of -0.695. On the same count and under the same terms, the result for TTATGTAGCACATTTAATGTTT reads -0.574; that for TTTGATAGGAACTTTGTTGGTC, 0.701. Still for that read-out and setting: the result for ATTGTGACTGTCAATCTCCTTT reads -0.228; that for TTGAAATTAATCATCTCTGTTT, 0.14.

Another test has as its target STAC. Described as above. The conditions noted are these: shRNA.
TTGTAGTCTCTGAACAAAGTTG showed a sensor-assay potency score (higher = more potent) of -1.06.

Turning to TCTTGAAAGAAAGTGATCGTTT, the sensor-assay potency score (higher = more potent) is -0.172. Same read-out and setting: the result for TTGTCAGCACTTTTGCTCCGTA reads -0.694; that for TTGTACAAGGCAACATAGGTGT, -0.164; that for TTTATAGTCCTACTGCTGCTGC, -0.661. The same measure, in the same setting: the value for TATGTAAACACGCTGTTGCTGC was -0.123; that for TTCCAAATCTTCATTCTCCTGT was 0.665; that for TTCTTCTTCAGAACTCACGCAG was 0.0195. Same read-out and setting: the value for TTTGTTGTAGTCTCTGAACAAA was -1.36; that for TTGCAGTTTCATGTCTTCGCTG was 0.116.

TTTCATGTCTTCGCTGTTGGTT returned a sensor-assay potency score (higher = more potent) of 0.0863. The same measure, in the same setting: the value for TACATTTCTTCTAAGATGCTGT was 0.11.

The target in the next test is STAP2. The test is described as above. As to conditions: shRNA.
As for TCTCATAGTAGTGTGAAGGCAG, the sensor-assay potency score (higher = more potent) is 0.0304. In turn, TTCTTCTGTAGCTCTGCCGTCA had a sensor-assay potency score (higher = more potent) of -0.496. TTCCACGTAGCCTAGCACCTTC showed a sensor-assay potency score (higher = more potent) of -0.0469. On the same count and under the same terms, the result for TAGAGGAAGCCACATCTTGGTT reads -1.31.

These data come from the OligoGym collection.
Further: reference of the scale not given here.
